Data reported in PubChem BioAssay (NCATS).
Values without a mark were called inactive. Results filed as inconclusive are left out. Active and inactive are the calls of the source. Unless noted, the call rests on the fitted dose curve; in most records, active means well fitted curve in the direction sought with a large enough effect; inconclusive means small, poorly fitted or top-dose-only effect, or another doubt; inactive means no such curve, though single readings can be large; an effect the other way counts as inactive or inconclusive.

Key:
[1] = molecular target: Lysosomal acid glucosylceramidase (Homo sapiens) (UniProt P04062); assay: Glucocerebrosidase-p2 (AID 348; in the data active means potency below about 10 µM; further: potency means the concentration at half of the fitted maximal effect); conditions: purified GBA, blue fluorogenic substrate, 40 min
Procedure, shortened: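 Compounds titrated from 0.6 nM upwards against 0.2 nM enzyme in pH 5.9 citric acid/KH2PO4, taurocholate, tween-20; blue fluorogenic substrate 80 uM, 40 min room temperature, stopped and read Ex 365/Em 440 for AC50.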

[2] = AP1 Signaling Pathway (AID 357; active means well fitted curve in either direction with a large enough effect, not every such curve was filed as active;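 further: ME-180 reporter cells stimulated with EGF at its EC50 level; on the % scale 0 is the no-effect control and ±100 the full control effect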); conditions: ME-180 AP-1-bla reporter, EGF-induced, beta-lactamase ratio, 5 h; at 7.69 µM (top of the series) unless noted
Procedure, shortened: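 AP-1-bla ME-180 cells, Opti-MEM + 0.5% dialyzed FBS, plated overnight 37 °C. Cpd titration + EC50 EGF, 5 h 37 °C. CCF4 2.5 h RT; ex 405, em 460/530 ratio → %activity, AC50.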

[3] = molecular target: Cytochrome P450 1A2 (Homo sapiens) (UniProt P05177); assay: p450-cyp1a2 (AID 410; calls by dose curve; further: potency means the concentration at half of the fitted maximal effect); conditions: recombinant CYP1A2, luciferin-ME demethylation, luminescence; series mostly up to 57 µM
Procedure, shortened: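 Luminescent readout of luciferin formed from Luciferin-ME by human CYP1A2; data normalized against complete inhibition by 57 uM furafylline. Enzyme 20nM, substrate 100uM at Km, 100mM KPO4 buffer, 60 min reaction at room temperature.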

[4] = NFAT Signaling Pathway (AID 444; active means well fitted curve in either direction with a large enough effect, not every such curve was filed as active;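 further: carbachol stimulus at about its EC50 of 1 µM final; on the % scale 0 is the no-effect control and ±100 the full control effect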); conditions: Jurkat NFAT-bla M1, carbachol, beta-lactamase ratio, 5 h; at 7.69 µM (top of the series) unless noted
Procedure, shortened: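 Read-out: CCF4 FRET ratio (460 nm/530 nm) after 1 h RT dye loading, used for %activity and AC50 from titration series. Cells: Jurkat NFAT-β-lactamase/M1 line, treated with compound plus 1 uM carbachol for 5 h, 37 °C.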

[5] = Stat Signaling Pathway (AID 446; active means well fitted curve in either direction with a large enough effect, not every such curve was filed as active;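 further: ME-180 cervical cancer cells given 40 pM IL-6 alongside compound; SIE-controlled beta-lactamase reporter measured as 460/530 nm FRET emission ratio; on the % scale 0 is the no-effect control and ±100 the full control effect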); conditions: ME-180 SIE beta-lactamase reporter, IL-6 stimulated, 5 h; at 7.69 µM (top of the series) unless noted
Procedure, shortened: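 Reporter line: ME-180 cervical carcinoma, SIE-beta-lactamase. Treatment: compound with 40 pM IL-6, 5 hrs, 37 C, in low-serum OPTI-MEM with 10 mM HEPES pH 7.3. Detection: 460/530 nm fluorescence.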

[6] = molecular target: Glucocorticoid receptor (Homo sapiens) (UniProt P04150); assay: GR-GFP Redistribution (AID 450;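 active means compounds whose dose series gives a full or clear partial fitted curve of increased nuclear translocation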; further: potency means the concentration at half of the fitted maximal effect); conditions: U2OS GR-GFP nuclear translocation, laser cytometry, 2 h
[7] = molecular target: Glucocorticoid receptor (Homo sapiens) (UniProt P04150); assay: GR-EFC Redistribution (AID 451; calls by dose curve; further: potency means the concentration at half of the fitted maximal effect); conditions: CHO-K1 GR-EFC translocation, beta-gal luminescence, 2 h
Procedure, shortened: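 Translocation of GR-ED fusion to nuclear EA restores b-gal, read by luminescence after 1 h room-temperature detection. Engineered CHO-K1 biosensor cells, 1,000/well, exposed 2 h at 37 C to titrations up to 46 uM final.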

[8] = molecular target: Mitogen-activated protein kinase 10 (Mus musculus) (UniProt Q61831); assay: JNK3 AlphaScreen Assay (AID 530; active means well fitted curve in either direction with a large enough effect, not every such curve was filed as active;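 further: kinase came from lysate of stimulated human HepG2 cells; signal reports phosphorylation of biotinylated GST-cJun 1-79 at Ser73 with 10 µM ATP; on the % scale 0 is the no-effect control and ±100 the full control effect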); conditions: JNK3 lysate, c-Jun phosphorylation; series mostly up to 57.1 µM
Procedure, shortened: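 Compound titrations were preincubated 15 minutes at room temperature with substrate, antibody and pre-activated JNK3-containing HepG2 lysate. Reactions were started with 10 uM ATP and stopped with EDTA-containing bead buffer for AlphaScreen detection.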

[9] = molecular target: 3',5'-cyclic-AMP phosphodiesterase 4B (Homo sapiens) (UniProt Q07343); assay: qHTS Assay for Inhibitors of PDE-IV (AID 607; active means well fitted activation curve with a large enough effect in the main read-out, with a control signal flat, not every such curve was filed as active; further: % of control where 0% means no effect); conditions: HEK293 ACTOne CNG channel cells, membrane potential fluorescence; series mostly up to 22.9 µM
Procedure, shortened: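 Cell-based read-out of cAMP via a modified cyclic nucleotide-gated channel and membrane potential dye (535/590 nm) in HEK293 cells expressing PDE4 endogenously. Compounds tested up to 22.9 uM final; 100 uM RO 20-1724 reference.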

[10] = molecular target: Cytochrome P450 3A4 (Homo sapiens) (UniProt P08684); assay: qHTS Assay for Activators of Cytochrome P450 3A4 (AID 885); conditions: recombinant CYP3A4, Luciferin-PPXE luminescence, 60 min; series mostly up to 57.1 µM; further: nearly all actives have a fitted effect of over 65% in size
Procedure, shortened: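 Signal was normalized against complete inhibition by 57 uM ketoconazole. The reaction used 20nM CYP3A4 with 25uM Luciferin-PPXE, 10-min compound preincubation and a 60-min NADPH-supported step at RT.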

[11] = Confirmation and Secondary Assay for Modulators of Hemoglobin Beta Chain Splicing at IVS2 654 locus (AID 910); conditions: HeLa EGFP-654 splicing reporter, GFP fluorescence, 48 h; series mostly up to 38.3 µM;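 further: HeLa cells stably carrying EGFP split by mutant beta-globin IVS2-654 intron; per-well total GFP intensity by laser scanning cytometry after 2-day treatment; % of control where 0% means no effect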
Procedure, shortened: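 Readout: per-well total peak green fluorescence (488 nm ex, 500–520 nm em) from objects 5–250 µm, reflecting correct splicing of an EGFP-654 reporter. Compounds were applied for 2 days at 37 °C to overnight-plated HeLa EGFP-654 cells; controls were DMSO and 500 nM IVS2-654 PNA.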

[12] = qHTS Assay for Identification of Small Molecule Agonists for Hypoxia Response Element Signaling Pathway (AID 914; active means well fitted activation curve with a large enough effect in the signal ratio, with a control signal flat, not every such curve was filed as active; the % refers to the signal ratio; further: % of control where 0% means no effect); conditions: ME-180 (cervical carcinoma) HRE-bla reporter, beta-lactamase ratio, CoCl2, 17 h; activation: hits give high values
Procedure, shortened: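 Reporter activity (beta-lactamase, CCF4 460nm/530nm ratio) in HRE-bla ME-180 cells is recorded after 17 h compound exposure with EC50 CoCl2 at 37 degrees Celsius. AC50 values come from titration data.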

[13] = molecular target: Ubiquitin carboxyl-terminal hydrolase 1 (Homo sapiens) (UniProt O94782); assay: Inhibitors of USP1/UAF1: Pilot qHTS (AID 504865); conditions: purified USP1/UAF1, Ub-rhodamine cleavage fluorescence; series mostly up to 54.9 µM; further: nearly all actives have a fitted effect of over 35% in size; further: potency means the concentration at half of the fitted maximal effect
Procedure, shortened: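 Kinetic fluorescence assay: 1nM USP1/UAF1, 15 min compound preincubation, then 150nM Ub-Rho; 480/540 nm.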

[14] = Primary qHTS for small molecule stabilizers of the endoplasmic reticulum resident proteome: Secreted ER Calcium Modulated Protein (SERCaMP) assay (AID 1508630); conditions: SH-SY5Y GLuc-SERCaMP (Gaussia luciferase released on ER calcium loss) secretion, thapsigargin, luminescence; series mostly up to 38.4 µM; further: on the % scale 0 is the no-effect control and ±100 the full control effect
Procedure, shortened: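 GLuc-SERCaMP-expressing SH-SY5Y cells, pretreated 16 h with compound, are challenged with thapsigargin to empty ER calcium stores; after 4 h, coelenterazine is added directly to the medium and luminescence is imaged.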

[15] = molecular target: Cytochrome P450 2C19 (Homo sapiens) (UniProt P33261); assay: qHTS Assay for Inhibitors and Substrates of Cytochrome P450 2C19 (AID 899); conditions: recombinant CYP2C19, luciferin-H EGE luminescence; series mostly up to 57.1 µM; further: potency means the concentration at half of the fitted maximal effect; nearly all actives have a fitted effect of over 60% in size
Procedure, shortened: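 Luminescence readout of luciferin formed from 10uM Luciferin-H EGE (KM level) by 5 nM CYP2C19 in 50mM KPO4. 60 min NADPH-driven reaction at 37C after 10 min compound preincubation; data scaled to 57uM ketoconazole inhibition.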

[16] = molecular target: Dual specificity protein kinase CLK4 (Homo sapiens) (UniProt Q9HAZ1); assay: qHTS Assay for Inhibitors of CDC-like Kinase 4 (ADP-FP Assay) (AID 1795); conditions: Transcreener ADP fluorescence polarization; series mostly up to 50 µM;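 further: recombinant human CLK4 phosphorylating RS repeat peptide at 1 µM ATP; on the % scale 0 is the no-effect control and ±100 the full control effect; nearly all actives have a fitted effect of over 60% in size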
Procedure, shortened: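 Inhibition of ADP formation by 6.25 nM Clk4 is measured using 1 uM ATP and 100 uM RS repeat peptide over one hour. Produced ADP displaces a fluorescent tracer from antibody, lowering polarization.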

[17] = molecular target: Cytochrome P450 3A4 (Homo sapiens) (UniProt P08684); assay: qHTS Assay for Inhibitors and Substrates of Cytochrome P450 3A4 (AID 884); conditions: recombinant CYP3A4, Luciferin-PPXE luminescence; series mostly up to 57.1 µM; further: potency means the concentration at half of the fitted maximal effect; nearly all actives have a fitted effect of over 50% in size
Procedure, shortened: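 20 nM human CYP3A4 with 25 uM Luciferin-PPXE (at KM) in 200 mM KPO4, preincubated 10 min with compound; NADPH regeneration started a 60 min RT reaction. Luciferin detected by luminescence, normalized to 57 uM ketoconazole as full inhibition.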

[18] = molecular target: Cytochrome P450 2D6 (Homo sapiens) (UniProt P10635); assay: qHTS Assay for Inhibitors and Substrates of Cytochrome P450 2D6 (AID 891); conditions: recombinant CYP2D6, luciferin-ME EGE luminescence; series mostly up to 57.1 µM; further: potency means the concentration at half of the fitted maximal effect; nearly all actives have a fitted effect of over 60% in size
Procedure, shortened: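 Human CYP2D6 (5 nM) with 30 uM Luciferin-ME EGE (at Km) in 100 mM KPO4, compound preincubated 10 min, then NADPH regeneration system for 60 min at room temperature. Luciferin read by luminescence; normalized to 1.43 uM quinidine.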

Chain of Ubiquitin carboxyl-terminal hydrolase 1 (Homo sapiens) (O94782 whole entry, looked up): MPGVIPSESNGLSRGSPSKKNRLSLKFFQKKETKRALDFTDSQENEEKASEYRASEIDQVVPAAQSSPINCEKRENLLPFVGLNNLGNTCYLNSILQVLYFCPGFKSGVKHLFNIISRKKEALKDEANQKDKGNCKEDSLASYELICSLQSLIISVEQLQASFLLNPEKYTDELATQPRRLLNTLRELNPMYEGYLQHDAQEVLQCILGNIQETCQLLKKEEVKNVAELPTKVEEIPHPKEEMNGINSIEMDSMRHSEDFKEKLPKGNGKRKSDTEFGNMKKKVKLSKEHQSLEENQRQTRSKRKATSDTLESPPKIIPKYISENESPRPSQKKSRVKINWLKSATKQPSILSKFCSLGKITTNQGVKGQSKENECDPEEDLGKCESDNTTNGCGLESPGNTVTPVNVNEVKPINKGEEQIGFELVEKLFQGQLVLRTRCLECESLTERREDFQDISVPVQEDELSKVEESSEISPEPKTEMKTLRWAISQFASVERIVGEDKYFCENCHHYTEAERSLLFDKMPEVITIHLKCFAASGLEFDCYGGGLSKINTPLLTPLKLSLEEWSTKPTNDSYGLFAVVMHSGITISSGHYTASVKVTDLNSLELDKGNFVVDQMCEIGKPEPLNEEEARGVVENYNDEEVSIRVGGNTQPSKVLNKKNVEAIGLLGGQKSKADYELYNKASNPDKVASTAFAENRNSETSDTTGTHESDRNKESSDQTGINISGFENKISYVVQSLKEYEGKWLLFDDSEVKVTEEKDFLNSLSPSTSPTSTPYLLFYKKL
Chain of Glucocorticoid receptor (Homo sapiens) (P04150 whole entry, looked up, the tested form may be a part): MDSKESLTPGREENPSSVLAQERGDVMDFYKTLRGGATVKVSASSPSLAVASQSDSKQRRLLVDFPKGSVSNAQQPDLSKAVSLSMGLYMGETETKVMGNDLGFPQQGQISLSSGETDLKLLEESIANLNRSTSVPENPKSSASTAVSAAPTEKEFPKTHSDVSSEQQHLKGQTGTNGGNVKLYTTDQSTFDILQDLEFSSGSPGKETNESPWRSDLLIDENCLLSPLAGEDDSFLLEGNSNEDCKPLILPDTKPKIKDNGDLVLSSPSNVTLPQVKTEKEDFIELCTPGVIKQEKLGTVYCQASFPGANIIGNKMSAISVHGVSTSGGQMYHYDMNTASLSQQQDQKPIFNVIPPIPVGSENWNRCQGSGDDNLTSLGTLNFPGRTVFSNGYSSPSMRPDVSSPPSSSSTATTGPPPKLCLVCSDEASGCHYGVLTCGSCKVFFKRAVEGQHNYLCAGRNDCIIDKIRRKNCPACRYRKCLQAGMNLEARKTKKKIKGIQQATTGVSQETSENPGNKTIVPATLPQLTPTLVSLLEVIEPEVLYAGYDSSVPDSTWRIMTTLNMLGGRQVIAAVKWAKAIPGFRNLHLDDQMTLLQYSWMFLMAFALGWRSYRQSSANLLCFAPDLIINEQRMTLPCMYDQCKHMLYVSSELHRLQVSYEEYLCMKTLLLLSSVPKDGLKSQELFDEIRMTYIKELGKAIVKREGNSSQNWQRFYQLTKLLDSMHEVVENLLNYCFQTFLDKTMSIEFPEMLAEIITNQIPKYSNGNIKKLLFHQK
Chain of Cytochrome P450 3A4 (Homo sapiens) (P08684 whole entry, looked up): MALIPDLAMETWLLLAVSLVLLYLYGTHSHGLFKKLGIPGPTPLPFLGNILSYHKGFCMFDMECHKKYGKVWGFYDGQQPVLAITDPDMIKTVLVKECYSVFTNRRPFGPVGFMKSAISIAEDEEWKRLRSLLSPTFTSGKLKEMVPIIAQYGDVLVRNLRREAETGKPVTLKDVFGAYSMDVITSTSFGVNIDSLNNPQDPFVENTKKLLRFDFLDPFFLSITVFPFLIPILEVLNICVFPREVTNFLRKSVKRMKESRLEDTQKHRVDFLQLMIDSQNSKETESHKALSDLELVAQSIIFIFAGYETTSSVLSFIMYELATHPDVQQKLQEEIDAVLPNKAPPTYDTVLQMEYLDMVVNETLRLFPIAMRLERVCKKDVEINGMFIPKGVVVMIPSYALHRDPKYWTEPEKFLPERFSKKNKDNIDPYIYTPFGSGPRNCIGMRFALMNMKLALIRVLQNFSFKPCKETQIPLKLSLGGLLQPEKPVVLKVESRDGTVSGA
Chain of 3',5'-cyclic-AMP phosphodiesterase 4B (Homo sapiens) (Q07343 whole entry, looked up): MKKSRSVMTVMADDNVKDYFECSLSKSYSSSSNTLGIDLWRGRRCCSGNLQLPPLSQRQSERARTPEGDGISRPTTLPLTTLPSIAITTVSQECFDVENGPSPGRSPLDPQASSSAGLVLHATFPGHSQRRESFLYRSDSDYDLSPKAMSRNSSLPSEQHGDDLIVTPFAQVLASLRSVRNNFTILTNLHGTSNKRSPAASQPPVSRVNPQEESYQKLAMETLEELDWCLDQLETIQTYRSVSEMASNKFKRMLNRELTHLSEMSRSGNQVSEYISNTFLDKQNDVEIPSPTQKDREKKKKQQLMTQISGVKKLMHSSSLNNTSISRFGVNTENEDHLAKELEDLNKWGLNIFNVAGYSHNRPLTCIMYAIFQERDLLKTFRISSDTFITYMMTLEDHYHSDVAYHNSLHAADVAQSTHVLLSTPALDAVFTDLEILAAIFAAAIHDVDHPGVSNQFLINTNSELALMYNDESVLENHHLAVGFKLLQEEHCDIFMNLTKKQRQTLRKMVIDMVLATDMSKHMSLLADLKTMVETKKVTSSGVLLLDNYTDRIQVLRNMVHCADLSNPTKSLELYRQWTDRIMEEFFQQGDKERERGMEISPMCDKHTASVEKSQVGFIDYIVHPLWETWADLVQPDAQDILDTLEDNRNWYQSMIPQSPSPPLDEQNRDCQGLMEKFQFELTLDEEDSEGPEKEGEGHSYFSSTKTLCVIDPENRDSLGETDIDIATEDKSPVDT
Chain of Cytochrome P450 2C19 (Homo sapiens) (P33261 whole entry, looked up): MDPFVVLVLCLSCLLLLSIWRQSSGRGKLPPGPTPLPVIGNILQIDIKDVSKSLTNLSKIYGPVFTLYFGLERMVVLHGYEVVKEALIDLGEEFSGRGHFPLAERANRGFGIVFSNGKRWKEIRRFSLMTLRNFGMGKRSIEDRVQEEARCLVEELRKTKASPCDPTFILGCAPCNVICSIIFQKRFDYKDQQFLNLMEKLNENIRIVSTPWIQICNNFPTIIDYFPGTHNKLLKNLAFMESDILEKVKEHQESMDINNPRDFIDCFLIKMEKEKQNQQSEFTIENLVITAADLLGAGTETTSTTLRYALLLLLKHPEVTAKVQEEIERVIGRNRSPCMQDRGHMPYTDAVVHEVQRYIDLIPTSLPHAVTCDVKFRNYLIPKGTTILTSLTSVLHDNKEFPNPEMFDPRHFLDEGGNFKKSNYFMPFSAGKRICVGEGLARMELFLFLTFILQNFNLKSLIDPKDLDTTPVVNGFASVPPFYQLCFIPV
Chain of Cytochrome P450 1A2 (Homo sapiens) (P05177 whole entry, looked up): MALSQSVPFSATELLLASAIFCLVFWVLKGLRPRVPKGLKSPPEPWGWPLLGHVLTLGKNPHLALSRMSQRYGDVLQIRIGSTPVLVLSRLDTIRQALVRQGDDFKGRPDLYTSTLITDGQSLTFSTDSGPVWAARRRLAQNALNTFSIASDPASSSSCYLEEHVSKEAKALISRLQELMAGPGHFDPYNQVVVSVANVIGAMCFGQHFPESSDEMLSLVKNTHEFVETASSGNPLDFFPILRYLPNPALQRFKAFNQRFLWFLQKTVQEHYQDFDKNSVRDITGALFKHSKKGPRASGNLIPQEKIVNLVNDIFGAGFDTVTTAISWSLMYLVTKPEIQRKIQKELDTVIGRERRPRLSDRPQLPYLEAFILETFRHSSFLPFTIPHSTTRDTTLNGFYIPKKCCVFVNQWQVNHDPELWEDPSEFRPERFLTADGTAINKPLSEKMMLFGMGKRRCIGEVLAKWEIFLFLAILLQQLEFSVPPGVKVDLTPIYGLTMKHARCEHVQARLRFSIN
Chain of Lysosomal acid glucosylceramidase (Homo sapiens) (P04062 whole entry, looked up): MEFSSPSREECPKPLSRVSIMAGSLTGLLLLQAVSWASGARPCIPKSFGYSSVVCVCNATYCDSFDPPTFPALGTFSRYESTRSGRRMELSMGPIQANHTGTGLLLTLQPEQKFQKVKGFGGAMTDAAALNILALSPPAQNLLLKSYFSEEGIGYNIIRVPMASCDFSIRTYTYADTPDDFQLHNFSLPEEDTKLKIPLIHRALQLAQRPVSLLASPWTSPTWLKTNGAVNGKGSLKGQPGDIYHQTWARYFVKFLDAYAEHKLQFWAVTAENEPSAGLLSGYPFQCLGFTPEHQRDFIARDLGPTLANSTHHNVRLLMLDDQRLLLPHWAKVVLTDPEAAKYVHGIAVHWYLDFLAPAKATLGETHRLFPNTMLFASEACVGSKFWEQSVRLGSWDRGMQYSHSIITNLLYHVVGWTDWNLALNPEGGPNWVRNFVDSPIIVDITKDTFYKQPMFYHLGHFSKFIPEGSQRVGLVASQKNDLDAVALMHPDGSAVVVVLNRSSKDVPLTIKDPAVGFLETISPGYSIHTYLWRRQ
Chain of Dual specificity protein kinase CLK4 (Homo sapiens) (Q9HAZ1 whole entry, looked up): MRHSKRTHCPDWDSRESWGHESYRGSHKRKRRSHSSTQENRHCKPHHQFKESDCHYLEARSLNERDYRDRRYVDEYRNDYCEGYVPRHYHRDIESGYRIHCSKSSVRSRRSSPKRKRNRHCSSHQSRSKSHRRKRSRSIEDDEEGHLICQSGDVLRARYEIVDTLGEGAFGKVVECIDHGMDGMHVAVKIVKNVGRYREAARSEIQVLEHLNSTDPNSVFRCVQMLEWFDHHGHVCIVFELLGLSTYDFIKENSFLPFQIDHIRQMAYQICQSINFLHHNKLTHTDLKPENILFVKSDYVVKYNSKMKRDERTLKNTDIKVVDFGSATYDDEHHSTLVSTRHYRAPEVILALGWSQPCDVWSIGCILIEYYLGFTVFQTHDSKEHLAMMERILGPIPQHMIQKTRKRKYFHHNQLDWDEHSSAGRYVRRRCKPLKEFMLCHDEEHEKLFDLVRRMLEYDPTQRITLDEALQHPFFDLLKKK

Compound | Potency [1] | activity change, negative = inhibition [2] | Potency [3] | activity change, negative = inhibition [4] | activity, negative = inhibition [5] | Potency [6] | Potency [7] | Potency [8] | Potency [9] | Potency [10] | Potency [11] | activation [12] | Potency [13] | outcome [14] | Potency [15] | Potency [16] | Potency [17] | Potency [18]
Cc1ccccc1-c1nccc(-n2ccnc2)n1 | > 11.4 µM | 5.77% | 0.0794 µM (active) | -8.66% | 12.8% | > 46 µM | > 46 µM | inactive | inactive | inactive | inactive | -1.43% | inactive | inactive |  |  |  | 
c1csc(CNc2nc(-c3ccc4c(c3)OCO4)nc3ccccc23)c1 | > 11.4 µM | 0.483% | 0.794 µM (active) |  | -13.1% | > 46 µM | > 46 µM | inactive |  | inactive |  |  |  | inactive | 3.16 µM (active) | inactive |  | 
COc1ccc2[nH]cc(CCNc3cc(-c4c(C)noc4C)ncn3)c2c1 | > 11.4 µM | 8.05% |  | 0.421% | -0.948% |  | > 46 µM | inactive | inactive |  |  |  | inactive | inactive |  | inactive |  | 
CCC(=O)O[C@@H]1CC(=O)O[C@H](C)C/C=C/C=C/[C@@H](O)[C@H](C)C[C@H](CC=O)[C@H](OC2O[C@H](C)[C@@H](O[C@H]3C[C@@](C)(O)[C@@H](OC(=O)CC)[C@H](C)O3)[C@H](N(C)C)[C@H]2O)[C@H]1OC (some centres undefined) |  |  |  |  |  |  |  |  |  |  |  |  |  | inactive |  |  |  | 
NC[C@@H]1O[C@H](O[C@H]2[C@H](O)[C@H](O[C@H]3[C@@H](O)[C@H](N)C[C@H](N)[C@H]3O[C@H]3O[C@H](CN)[C@H](O)[C@H](O)[C@H]3N)O[C@@H]2CO)[C@@H](N)[C@@H](O)[C@@H]1O |  |  |  |  |  |  |  |  |  |  |  |  |  | inactive |  |  |  | 
CC(=O)NCCNc1nc(-c2ccc3c(c2)OCO3)nc2ccccc12 | > 11.4 µM | -7.08% | 2.51 µM (active) | 5.61% | 4.37% | > 46 µM | > 46 µM | inactive | inactive | inactive |  |  | inactive | inactive |  |  | 3.98 µM (active) | 
Cc1noc(C)c1-c1nc(N(C)C)c2ccccc2n1 | > 11.4 µM |  | 0.0398 µM (active) | 3.94% | 4.14% | > 46 µM | > 46 µM | inactive | inactive | inactive |  |  | inactive | inactive |  | inactive |  | 
CCNc1ncc2nc(C)c(=O)n(CCOC)c2n1 | > 11.4 µM | -1.39% |  | 13.7% | -7.84% | > 9.22 µM | > 46 µM | inactive | inactive |  |  |  |  | inactive |  | inactive |  | 
COc1ccccc1-c1cc(Nc2ccc(F)cc2)ncn1 | > 11.4 µM |  | 2 µM (active) | -14.1% | -19.9% | > 46 µM | > 46 µM | inactive |  |  |  |  |  | inactive | 7.94 µM (active) | inactive |  | 
N#Cc1cccc(-c2cncnc2NCCc2cnc[nH]2)c1 | > 11.4 µM | -12% |  | 4.36% | -1.18% | > 46 µM | > 46 µM | inactive | inactive |  |  |  | inactive | inactive |  | inactive |  | 
c1ncc(-c2ccc3c(c2)OCO3)c(NCCc2cnc[nH]2)n1 | > 11.4 µM | -17.2% | 0.398 µM (active) | 1.1% | -11.2% | > 46 µM | > 46 µM | inactive | inactive | inactive | inactive |  | inactive | inactive | 0.0398 µM (active) |  | 0.794 µM (active) | 2.51 µM (active)
CN(C)Cc1ccccc1-c1nccc(NC2CC2)n1 | > 11.4 µM | -4.26% | 1.58 µM (active) | 1.25% | 5.09% | > 46 µM | > 46 µM | inactive | inactive | inactive | inactive |  | inactive | inactive |  |  |  | 0.631 µM (active)
c1ccc(CNc2ncncc2-c2ccoc2)cc1 | > 11.4 µM | 9.24% | 5.01 µM (active) | 17% | -8.66% | > 46 µM | > 46 µM | inactive | inactive | inactive |  | 1.1% | inactive | inactive |  |  | 2 µM (active) | 
COc1ccccc1-c1nc(NCc2cccs2)c2ccccc2n1 | > 11.4 µM |  | 0.631 µM (active) | -14.6% | 21.2% | > 46 µM | > 46 µM | inactive |  | inactive |  |  | 15.8 µM (active) | inactive |  | inactive |  | 
COCCn1c(=O)cnc2cnc(N(C)C)nc21 | > 11.4 µM | 8.38% |  | 7.07% | -2.06% | > 9.22 µM | > 46 µM | inactive | inactive |  |  |  | inactive | inactive |  | inactive |  | 
